{"source": "paper PMC6919601", "about": "“Identification of Plasmodium dipeptidyl aminopeptidase allosteric inhibitors by high throughput screening” (PLoS ONE, 2019)", "note": "The campaign covered roughly 110,000 compounds. About 230 (0.21%) showed an effect of 50% or more. Many of the other results were omitted from the sample, so strong results are more common in it than they were.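 Further: 30 min substrate incubation versus DMSO and 10 µM JCP410 controls.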"}
{"molecular_target": "DPAP1 (Plasmodium falciparum, UniProt Q8IIJ9)", "sequence (Q8IIJ9 whole entry, looked up)": "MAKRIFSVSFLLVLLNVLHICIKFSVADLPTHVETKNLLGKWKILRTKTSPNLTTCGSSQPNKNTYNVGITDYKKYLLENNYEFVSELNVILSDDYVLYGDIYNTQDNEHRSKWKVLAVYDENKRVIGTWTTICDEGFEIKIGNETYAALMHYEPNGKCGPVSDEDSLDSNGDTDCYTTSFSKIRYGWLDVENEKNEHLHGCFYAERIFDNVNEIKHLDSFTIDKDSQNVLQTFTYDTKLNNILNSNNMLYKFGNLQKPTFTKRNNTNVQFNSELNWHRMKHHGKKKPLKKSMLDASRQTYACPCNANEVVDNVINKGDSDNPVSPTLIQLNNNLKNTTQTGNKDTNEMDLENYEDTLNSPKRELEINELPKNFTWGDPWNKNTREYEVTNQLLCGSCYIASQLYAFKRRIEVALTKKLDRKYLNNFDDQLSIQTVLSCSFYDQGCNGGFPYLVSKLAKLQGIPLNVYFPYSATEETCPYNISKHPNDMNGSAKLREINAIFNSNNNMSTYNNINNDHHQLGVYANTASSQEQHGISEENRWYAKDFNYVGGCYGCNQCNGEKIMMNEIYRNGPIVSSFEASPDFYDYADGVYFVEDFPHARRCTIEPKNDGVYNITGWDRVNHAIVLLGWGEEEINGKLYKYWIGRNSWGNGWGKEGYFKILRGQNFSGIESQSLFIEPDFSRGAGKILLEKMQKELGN", "experiment": "primary screen, percent inhibition; read by cleavage of a fluorogenic dipeptide substrate; higher = more effect of the substance", "design": "species or system P. falciparum D10 trophozoite lysates; single well", "units": {"% Inhibition @ 10 uM": "%"}}
{"smiles": "COc1ccc(C(=O)N2CCN(CC(=O)N3CCOCC3)CC2)cc1", "% Inhibition @ 10 uM": 6.33}
{"smiles": "CCc1nc2ccccc2c(NC(=O)CN2CCCC2)c1C", "% Inhibition @ 10 uM": -4.96}
{"smiles": "c1ccc(C2CCC(NCc3ccncc3)CC2)cc1", "note": "(stereo not drawn)", "% Inhibition @ 10 uM": 97.8}
{"smiles": "CCC1(C)Cc2c(sc3nc(SC)nc(O)c23)CO1", "note": "(stereo not drawn)", "% Inhibition @ 10 uM": 8.9}
{"smiles": "Cc1cc2nnc(SCC(=O)O)n2c2ccccc12", "% Inhibition @ 10 uM": -2.19}
{"smiles": "COc1cc(NC(=O)C(C)Oc2ccccc2)cc(OC)c1", "note": "(stereo not drawn)", "% Inhibition @ 10 uM": -2.8}
{"smiles": "COc1ccc(/C=C2\\C(=N)N3N=C(S(C)(=O)=O)SC3=NC2=O)cc1", "% Inhibition @ 10 uM": -5.27}
{"smiles": "CCOC(=O)/C=C(\\C)N1N=C2c3cc(OC)ccc3CCC2C1c1ccc(F)cc1", "note": "(stereo not drawn)", "% Inhibition @ 10 uM": 6.33}
{"smiles": "COC(=O)C(O)(c1ccc(N)cc1)C(F)(F)F", "note": "(stereo not drawn)", "% Inhibition @ 10 uM": 0.937}
{"smiles": "CCOC(=O)c1cc2c(=O)n3ccccc3nc2n(CCOC)/c1=N\\C(=O)C(C)(C)C", "% Inhibition @ 10 uM": -2.04}
{"smiles": "CC(C)n1c(-c2ccccc2)nc2ccccc21", "% Inhibition @ 10 uM": -0.769}
{"smiles": "CCOC(=O)c1c(C)nc(C)c(C(=O)OCC)c1-c1ccc(OC)cc1", "% Inhibition @ 10 uM": -1.96}
{"smiles": "Cc1ccc2nc(O)c3cc(C(=O)NCCc4ccsc4)sc3c2c1", "% Inhibition @ 10 uM": 1.72}
{"smiles": "O=C(O)c1cc(C(=O)O)cc(N2C(=O)c3ccc([N+](=O)[O-])cc3C2=O)c1", "% Inhibition @ 10 uM": 1.64}
{"smiles": "Cc1ccc(N(CC(=O)Nc2ccc(CC#N)cc2)S(=O)(=O)c2ccccc2)c(C)c1", "% Inhibition @ 10 uM": -6.77}
{"smiles": "CC1=C(C)CC(C(=O)NCc2ccc(F)cc2)C(C(=O)O)C1", "note": "(stereo not drawn)", "% Inhibition @ 10 uM": 8.6}
{"smiles": "N#CC1=C(N)SC(N)=C(C#N)C1c1ccccc1", "% Inhibition @ 10 uM": 70.9}
{"smiles": "Cn1nc(C(=O)NCc2ccco2)c2c1-c1ccccc1SC2", "% Inhibition @ 10 uM": 30.8}
{"smiles": "O=C(c1ccccn1)c1conc1C(=O)c1cccs1", "% Inhibition @ 10 uM": 1.82}
{"smiles": "Cc1ccccc1C1CC(=O)N2CN(Cc3ccccc3)CSC2=C1C#N", "note": "(stereo not drawn)", "% Inhibition @ 10 uM": 31.2}
{"smiles": "CCOC(=O)c1sc(-c2ccccc2)nc1-c1ccc([N+](=O)[O-])cc1", "% Inhibition @ 10 uM": 2.86}
{"smiles": "Cc1cc(C(F)(F)F)nn1CC(=O)Nc1sc2c(c1C(N)=O)CCCC2", "% Inhibition @ 10 uM": -1.49}
{"smiles": "COCCn1c(=N)c(C(=O)NCC2CCCO2)cc2c(=O)n3cc(C)ccc3nc21", "note": "(stereo not drawn)", "% Inhibition @ 10 uM": 94.3}
{"smiles": "N#Cc1c(C(F)(F)F)cc(-c2ccccc2)nc1S", "% Inhibition @ 10 uM": 73.6}
{"smiles": "COc1cccc(C2=NS(=O)(=O)N(C)C(C(=O)N3CCCC3)=C2)c1", "% Inhibition @ 10 uM": 3.92}
{"smiles": "COc1ccc(-c2cc(C(=O)N3CCOCC3)c3ccccc3n2)cc1", "% Inhibition @ 10 uM": 0.245}
{"smiles": "Cc1sc(NC(=O)COc2ccc(F)cc2F)c(C#N)c1C", "% Inhibition @ 10 uM": 93.9}
